Compounds without any hit were thinned out: in the full panel of roughly 79,000, 15% have a hit. Active and inactive are the calls of the source. No stated cut-off is given here; in the data, active means growth inhibition above about 70%; inactive means the rest.
Columns and labels:
[1] = NCI Yeast Anticancer Drug Screen. Data for the wt1 strain (AID 149);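 further: 0% = growth of vehicle-treated wt1 cultures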; details: S. cerevisiae wt1 strain (SPY 50644) growth inhibition, hits give high values
How it was run: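 Vehicle-normalised growth inhibition; strain wt1; compound exposure.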

[2] = NCI Yeast Anticancer Drug Screen. Data for the rad50EPP+ strain (AID 151);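 further: 0% = growth of vehicle-treated control cultures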; details: S. cerevisiae rad50 mutant strain, hits give high values
How it was run: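 One strain with a rad50 alteration (rad50EPP+) was compound-treated, its growth then compared to that of vehicle controls.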

[3] = NCI Yeast Anticancer Drug Screen. Data for the mgt1 strain (AID 153); details: S. cerevisiae mgt1 mutant growth inhibition, hits give high values
How it was run: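 After exposure of the mgt1 yeast mutant to compound, growth was measured and reported as inhibition compared with vehicle controls.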

[4] = NCI Yeast Anticancer Drug Screen. Data for the rad50 strain (AID 155);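 further: 0% = growth of vehicle-only cultures of the same strain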; details: S. cerevisiae rad50 strain growth inhibition, hits give high values
How it was run: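 A DNA repair-deficient yeast mutant serves as the test organism; compound-induced growth inhibition is calculated against vehicle-treated cells.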

[5] = NCI Yeast Anticancer Drug Screen. Data for the mec2-1 strain (AID 157); details: S. cerevisiae mec2-1 strain, hits give high values
How it was run: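 Test agents were screened against the mec2-1 yeast strain, with defined DNA repair or cell cycle alteration. Growth was scored as inhibition against vehicle-only controls.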

[6] = NCI Yeast Anticancer Drug Screen. Data for the rad14 strain (AID 159);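 further: 0% = growth of vehicle-treated control cultures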; details: S. cerevisiae rad14 strain growth inhibition, hits give high values
How it was run: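 Vehicle-treated cultures served as the baseline for growth inhibition of a DNA repair-mutant yeast strain exposed to each compound.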

[7] = NCI Yeast Anticancer Drug Screen. Data for the sgs1 mgt1 strain (AID 161);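 further: 0% = growth of cultures given vehicle only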; details: S. cerevisiae sgs1 mgt1 strain, hits give high values
How it was run: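 Read-out: growth inhibition vs vehicle controls. Cells: mutant yeast strain deficient in DNA damage repair.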

[8] = NCI Yeast Anticancer Drug Screen. Data for the CLN2oe strain (AID 163);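 further: 0% = growth of vehicle-only control cultures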; details: S. cerevisiae CLN2oe strain, hits give high values
How it was run: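 Here, growth inhibition in a cell-cycle-altered yeast strain after compound exposure was quantified against vehicle control growth.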

[9] = NCI Yeast Anticancer Drug Screen. Data for the cln2 rad14 strain (AID 165);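 further: 0% = growth equal to vehicle treated cultures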; details: S. cerevisiae cln2 rad14 strain, hits give high values
How it was run: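 Growth of compound-exposed yeast (cln2 rad14 genotype) measured and expressed as inhibition relative to vehicle.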

[10] = NCI Yeast Anticancer Drug Screen. Data for the bub3 strain (AID 167); details: S. cerevisiae bub3 mutant strain, hits give high values
How it was run: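 Inhibition values come from growth of compound-treated mutant yeast normalised to vehicle-treated controls.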

[11] = NCI Yeast Anticancer Drug Screen. Data for the wt2 strain (AID 169);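 further: 0% = growth of vehicle-treated yeast cultures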; details: S. cerevisiae wt2 strain growth inhibition, hits give high values
How it was run: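 Genetically defined yeast strains from a DNA-repair/cell-cycle panel were used. Compound-exposed yeast growth was measured, and the inhibition was calculated relative to vehicle treatment.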

[12] = NCI Yeast Anticancer Drug Screen. Data for the mlh1 strain (AID 171);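 further: 0% = growth of vehicle-treated control cultures of the same strain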; details: S. cerevisiae mlh1 strain growth inhibition, hits give high values
How it was run: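 Here the genetically defined yeast mutant is grown with each compound, and the extent to which its growth falls below that of vehicle-exposed cells is reported.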

[13] = NCI Yeast Anticancer Drug Screen. Data for the sgs1 strain (AID 173);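 further: 0% = growth of vehicle-only control cultures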; details: S. cerevisiae sgs1 mutant, hits give high values
How it was run: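 Relative growth inhibition, referenced to vehicle, was determined in a yeast strain with a defined alteration affecting DNA damage repair or cell cycle control after compound exposure.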

[14] = NCI Yeast Anticancer Drug Screen. Data for the mlh1 rad18 strain (AID 175); details: S. cerevisiae mlh1 rad18 strain growth inhibition, hits give high values
How it was run: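 In this whole-cell yeast screen, a strain with altered DNA damage repair is challenged with compound, and its growth is measured against matched vehicle-treated controls.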

[15] = NCI Yeast Anticancer Drug Screen. Data for the rad18 strain (AID 177); details: S. cerevisiae rad18 mutant growth inhibition, hits give high values
How it was run: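 Screen uses a yeast strain with a defined lesion in DNA damage repair; compound effect is read as loss of growth compared to untreated vehicle cultures.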

[16] = at 5.0 µM (retest, dose inferred, filed as 0.5)
[17] = at 50.0 µM (retest, dose inferred, filed as 5.0)

Measured: growth inhibition

CCCCCCCCCCCCOC1C(COCCN2CCCC2)OC2OC(C)(C)OC21 (stereo unspecified)
active: [1]; at 11.0 µM 93% | [1]; at 33.0 µM 99% | [1]; at 100.0 µM 99% | [2]; at 33.0 µM 97% | [2]; at 100.0 µM 98% | [3]; at 11.0 µM 97% | [3]; at 33.0 µM 98% | [3]; at 100.0 µM 98% | [4]; at 11.0 µM 98% | [4]; at 33.0 µM 98% | [4]; [17] 99% | [4]; at 50.0 µM 93% | [4]; at 100.0 µM 98% | [5]; at 11.0 µM 97% | [5]; at 33.0 µM 99% | [5]; [17] 99% | [5]; at 50.0 µM 93.4% | [5]; at 100.0 µM 98% | [6]; at 11.0 µM 98% | [6]; at 33.0 µM 98% | [6]; at 100.0 µM 98% | [7]; [17] 99% | [7]; at 50.0 µM 90.2% | [8]; at 11.0 µM 71% | [8]; at 33.0 µM 98% | [8]; at 100.0 µM 98% | [9]; [17] 97% | [9]; at 50.0 µM 90.3% | [10]; at 11.0 µM 96% | [10]; at 33.0 µM 98% | [10]; [17] 98% | [10]; at 50.0 µM 88.5% | [10]; at 100.0 µM 98% | [11]; at 11.0 µM 78% | [11]; at 33.0 µM 98% | [11]; at 100.0 µM 98% | [12]; at 11.0 µM 94% | [12]; at 33.0 µM 98% | [12]; at 100.0 µM 98% | [13]; at 11.0 µM 97% | [13]; at 33.0 µM 98% | [13]; at 100.0 µM 98% | [14]; [17] 99% | [14]; at 50.0 µM 90% | [15]; at 11.0 µM 97% | [15]; at 33.0 µM 98% | [15]; at 100.0 µM 97%
inactive: [1]; at 1.2 µM 23% | [1]; at 3.7 µM 15% | [2]; at 1.2 µM 36% | [2]; at 3.7 µM 27% | [2]; at 11.0 µM 2% | [3]; at 1.2 µM 3% | [3]; at 3.7 µM 2% | [4]; at 1.2 µM 5% | [4]; at 3.7 µM 1% | [4]; [16] 13% | [5]; at 1.2 µM 18% | [5]; at 3.7 µM 11% | [5]; [16] 2% | [6]; at 1.2 µM 11% | [6]; at 3.7 µM 14% | [7]; [16] 19% | [8]; at 1.2 µM -5% | [8]; at 3.7 µM 23% | [9]; [16] 42% | [10]; at 1.2 µM -18% | [10]; at 3.7 µM -16% | [10]; [16] 29% | [11]; at 1.2 µM -13% | [11]; at 3.7 µM -28% | [12]; at 1.2 µM 25% | [12]; at 3.7 µM 27% | [13]; at 1.2 µM 22% | [13]; at 3.7 µM 21% | [14]; [16] 16% | [15]; at 1.2 µM 37% | [15]; at 3.7 µM 27%

CCSc1c2ccccc2c(-c2nc(F)nc(F)n2)n1CCc1ccccc1
inactive: [1]; at 1.2 µM -7% | [1]; at 3.7 µM -4% | [1]; at 11.0 µM 10% | [2]; at 1.2 µM -22% | [2]; at 3.7 µM -17% | [2]; at 11.0 µM -22% | [2]; at 33.0 µM -15% | [2]; at 100.0 µM 3% | [3]; at 1.2 µM -27% | [3]; at 3.7 µM -32% | [3]; at 11.0 µM -29% | [4]; at 1.2 µM -30% | [4]; at 3.7 µM -10% | [4]; [16] -23% | [4]; at 11.0 µM -6% | [4]; [17] 52% | [5]; at 1.2 µM -14% | [5]; at 3.7 µM -17% | [5]; [16] -43% | [5]; at 11.0 µM -4% | [5]; [17] 0% | [6]; at 1.2 µM -17% | [6]; at 3.7 µM -12% | [6]; at 11.0 µM 2% | [7]; [16] -15% | [8]; at 1.2 µM -24% | [8]; at 3.7 µM -20% | [8]; at 11.0 µM 4% | [9]; [16] 19% | [10]; at 1.2 µM -11% | [10]; at 3.7 µM -21% | [10]; [16] 0% | [10]; at 11.0 µM -3% | [11]; at 1.2 µM -1% | [11]; at 3.7 µM -2% | [11]; at 11.0 µM 4% | [12]; at 1.2 µM -41% | [12]; at 3.7 µM -34% | [12]; at 11.0 µM -22% | [13]; at 1.2 µM 34% | [13]; at 3.7 µM 32% | [13]; at 11.0 µM 39% | [14]; [16] -12% | [15]; at 1.2 µM -5% | [15]; at 3.7 µM 0% | [15]; at 11.0 µM 7%
active: [1]; at 33.0 µM 80% | [1]; at 100.0 µM 97% | [3]; at 33.0 µM 81% | [3]; at 100.0 µM 97% | [4]; at 33.0 µM 72% | [4]; at 50.0 µM 87% | [4]; at 100.0 µM 96% | [5]; at 33.0 µM 78% | [5]; at 50.0 µM 80.7% | [5]; at 100.0 µM 98% | [6]; at 33.0 µM 84% | [6]; at 100.0 µM 97% | [7]; [17] 70% | [7]; at 50.0 µM 87.7% | [8]; at 33.0 µM 89% | [8]; at 100.0 µM 97% | [9]; [17] 70% | [9]; at 50.0 µM 86.6% | [10]; at 33.0 µM 82% | [10]; [17] 88% | [10]; at 50.0 µM 86% | [10]; at 100.0 µM 97% | [11]; at 33.0 µM 77% | [11]; at 100.0 µM 98% | [12]; at 33.0 µM 75% | [12]; at 100.0 µM 97% | [13]; at 33.0 µM 79% | [13]; at 100.0 µM 98% | [14]; [17] 77% | [14]; at 50.0 µM 81.3% | [15]; at 33.0 µM 75% | [15]; at 100.0 µM 97%
